Source: PubChem
TGFb inhibitor: inhibitors of TGF-b signaling. HepG2 CAGA-GFP TGF-b/SMAD3 reporter, GFP fluorescence, 18 h; TGF-beta stimulated, 500 pg/mL final. Potency, µM (doses to about 46.1 µM), hits mostly inhibitors. actives 1.2% (n = 410,000). AID 588855; further: nearly all actives have a fitted effect of over 65% in size
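Cell-based qHTS in HEPG2 carrying a CAGA-GFP Smad reporter; compounds added before 500 pg/mL final TGF-beta, 18 h incubation at 37 degrees C, GFP fluorescence quantified per cell by imaging cytometry.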
HT1080 IDH1KD tx: HT-1080 IDH1 knockdown cell toxicity (counter line). Potency, µM (doses to about 46.1 µM), most hits filed as cytotoxic. HT-1080 IDH1 knockdown viability, ATP luminescence, 48 h. AID 686971. actives 2% (n = 360,000)
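After a 2 h attachment period, IDH1KD HT-1080 cells took pin-transferred compound for 48 h at 37 °C; ATP-based luminescence after 10 min room-temperature reagent incubation reported viability.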
HT1080NT lethal: kills 2HG-producing HT-1080-NT fibrosarcoma cells | HT-1080-NT fibrosarcoma viability, CellTiter-Glo ATP luminescence, 48 h | Potency, µM (highest dose often 46.1 µM), usual class: cytotoxic | actives 1.6% (n = 360,000) | AID 686970;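 further: NT is the 2HG producing partner of a matched IDH1 knockdown line; nearly all actives have a fitted effect of over 55% in size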
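Read-out is CellTiter-Glo luminescence after 10 minutes at room temperature, following 48 hours' compound treatment of HT-1080-NT cells (750 cells/well, RPMI, 5% FBS, 37 degrees C).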
TDP1 cell noCPT: qHTS for Inhibitors of human tyrosyl-DNA phosphodiesterase 1 (TDP1): qHTS in cells in absence of CPT. DT40 Tdp1-/- hTDP1 cells, no CPT, ATP luminescence, 48 h. Potency, µM (doses to about 46.2 µM), usual class: inhibitors. actives 15% (n = 420,000); further: nearly all actives have a fitted effect of over 55% in size
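DT40 Tdp1-/-;hTDP1 cells, no CPT (DMSO vehicle only), 400 cells/well; compounds pin-transferred; ≥48 hr, 37 °C; CellTiter-Glo 30 min RT dark, luminescence read.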
HepG2 viability: counter-screen for TGF-b inhibitors: cytotoxicity in HepG2 cells | HepG2 CAGA-GFP viability, ATP luminescence, 18 h | actives 0.76% (n = 410,000) | Potency, µM (doses to about 46.1 µM), hits mostly cytotoxic
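CellTiter-Glo luminescence gave cytotoxicity after 18 hours at 37 degrees C. The cells were HepG2 CAGA-GFP in 1% FBS DMEM, stimulated with 500 pg/mL TGF-beta after compound addition. %Activity was normalised to no-cell wells (complete cell-killing) and DMSO (no toxicity), and curves were fitted and classified.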
TDP1 cell CPT: DT40-hTDP1 cell growth loss with CPT. actives 12% (n = 420,000). Potency, µM (series often up to 46.2 µM), usual class: inhibitors. AID 686979. chicken DT40 Tdp1-/-;hTDP1 cells + 20 nM CPT, ATP luminescence, 48 h; further: nearly all actives have a fitted effect of over 55% in size
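Cell growth measured by CellTiter-Glo luminescence after a minimum 48 h, 37 C compound exposure with 20 nM CPT in Tdp1-knockout DT40 cells stably expressing hTDP1, seeded 400/well; qHTS titration format.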
Large screens that a line does not name were inactive. Rows were chosen to be rich in hits. Some 17% of all compounds tested hit in one or more screens of this group. The call rests on the fitted dose curve; in most records, active means well fitted curve in the direction sought with a large enough effect; inconclusive means small, poorly fitted or top-dose-only effect, or another doubt; inactive means no such curve, though single readings can be large; an effect the other way counts as inactive or inconclusive.

C[C@@]12CC[C@@H](C3=C(CCC3)C1)N2c1ccccc1	TDP1 cell noCPT inconclusive (no result: TGFb inhibitor, HepG2 viability)
OC[C@@H]1CN(Cc2cccs2)C[C@H](n2cnc3c(N4CCN(c5ccccc5)CC4)ncnc32)O1	HT1080 IDH1KD tx inconclusive, TDP1 cell noCPT inconclusive, TDP1 cell CPT 23.1µM
Cc1sc2ncnc(NCC3CCCO3)c2c1C (configuration not stated)	TDP1 cell noCPT 9.2µM, TDP1 cell CPT 16µM
C=CCN1C2=NCCCN2c2ccccc21	none
CCCNC(=O)CN1C(=O)NC2(CCCc3cc(OC)ccc32)C1=O (configuration not stated)	none
Cc1cc(Cl)c(OCCOCCN2CCCCC2)c(Br)c1	TDP1 cell noCPT inconclusive
O=C(NCCCN1CCOCC1)C(=O)N/N=C/c1c2ccccc2cc2ccccc12	HT1080 IDH1KD tx inconclusive, HT1080NT lethal inconclusive, TDP1 cell noCPT 21µM, TDP1 cell CPT inconclusive
COC(=O)c1ccc(C(=O)N2CCCC(C)(C(=O)NS(=O)(=O)C3CC3)C2)cc1 (configuration not stated)	TDP1 cell noCPT 1.5µM, TDP1 cell CPT inconclusive
CCOC(=O)c1cccc(NC(=O)c2ccc3c(Cl)c4c(nc3c2)CCC4)c1	TGFb inhibitor inconclusive, TDP1 cell noCPT 29µM, TDP1 cell CPT inconclusive (no result: HT1080 IDH1KD tx, HT1080NT lethal)
CC(C)(C)c1ccc(S(=O)(=O)NC(=O)C2(C)CCN2C(=O)Cc2ccccc2Cl)cc1 (configuration not stated)	none
CCn1cc(/C=C(\NC(=O)c2ccccc2Cl)C(=O)NCCN2CCOCC2)c2ccccc21	TDP1 cell CPT inconclusive
COc1cc(C)ccc1OCc1cc(C(=O)NCCN2CCOCC2)no1	none
C=CCn1c(SCC(=O)NCc2ccco2)nnc1-c1ccc2ccccc2n1	TGFb inhibitor inconclusive, TDP1 cell noCPT 18µM, TDP1 cell CPT inconclusive
NS(=O)(=O)c1ccc(N=Nc2c(-c3ccccc3)[nH]n(-c3nc(-c4ccccc4)cs3)c2=O)cc1	TDP1 cell noCPT 3.3µM, TDP1 cell CPT 9.2µM
Cc1cc(C)c2nc3nc(C)c(C)cc3c(N)c2c1	TGFb inhibitor inconclusive, HT1080 IDH1KD tx 13µM, HT1080NT lethal inconclusive, TDP1 cell noCPT 6.5µM, TDP1 cell CPT 8.2µM
O=C(N/N=C/c1cc(Cl)ccc1O)C(=O)Nc1ccccc1OC(F)(F)C(F)F	TGFb inhibitor inconclusive, HT1080 IDH1KD tx inconclusive, HT1080NT lethal inconclusive, TDP1 cell noCPT 1.8µM, TDP1 cell CPT 2.1µM
COCc1cc(C)nc2sc3c(=O)n(-c4cc(C)ccc4C)nnc3c12	none (no result: HT1080 IDH1KD tx, HT1080NT lethal)
CC(=O)c1ccc(C(=O)N2CCc3c([nH]c4ccccc34)C2c2ccccn2)s1 (configuration not stated)	HT1080NT lethal inconclusive, TDP1 cell noCPT 21µM, TDP1 cell CPT inconclusive
COC(=O)c1cc2c(-c3ccccc3)cc3ccccn3c-2c1C(=O)OC	HT1080 IDH1KD tx inconclusive, TDP1 cell noCPT inconclusive, TDP1 cell CPT inconclusive
COc1ccc(CCN(C)CC(=O)Nc2cc(C)nc3ccccc23)cc1OC	TDP1 cell noCPT inconclusive, TDP1 cell CPT inconclusive
CCC1(CC)C(C#N)C(=O)NC(=O)C1C#N (configuration not stated)	none
